Source: the supplement of paper PMC8728848
The sample as a whole holds a higher share of the strongest signals than the screen did.

Experiments:
Experiment in all cases: glycan array binding signal (z-score within array); higher = stronger binding
Conditions in all cases: glycan notation: IUPAC condensed, linker removed
[1] = target: Fuc(a1-2)Gal(b1-3)GlcNAc(b1-3)[Neu5Ac(a2-6)Gal(b1-4)GlcNAc(b1-6)]Gal(b1-4)Glc
Method in brief: (§1)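 From the Consortium for Functional Glycomics database, 3228 arrays were curated, keeping only those whose protein sequence was available. Binding is given as a within-array Z-score averaged across arrays sharing a protein sequence and across linkers. Negative Z-scores can be read as non-binding.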

[2] = target: Fuc(a1-2)Gal(b1-4)GlcNAc(b1-2)Man
Method in brief: as §1

[3] = target: Fuc(a1-2)Gal(b1-4)GlcNAc(b1-2)[Fuc(a1-2)Gal(b1-4)GlcNAc(b1-4)]Man(a1-3)[Fuc(a1-2)Gal(b1-4)GlcNAc(b1-2)Man(a1-6)]Man(b1-4)GlcNAc(b1-4)GlcNAc
Method in brief: as §1

[4] = target: Fuc(a1-2)Gal(b1-4)GlcNAc(b1-3)Gal(b1-4)GlcNAc(b1-3)Gal(b1-4)GlcNAc
Method in brief: as §1

[5] = target: Fuc(a1-2)[Gal(a1-3)]Gal(b1-3)GalNAc(b1-3)Gal(a1-4)Gal(b1-4)Glc
Method in brief: as §1

[6] = target: Fuc(a1-3)[Gal(b1-4)]Glc6S
Method in brief: as §1

[7] = target: Fuc(a1-3)[Gal(b1-4)]GlcNAc(b1-2)Man(a1-3)[Fuc(a1-3)[Gal(b1-4)]GlcNAc(b1-2)Man(a1-6)]Man(b1-4)GlcNAc(b1-4)GlcNAc
Method in brief: as §1

[8] = target: Fuc(a1-3)[Gal(b1-4)]GlcNAc(b1-3)Gal(b1-3)[Fuc(a1-4)]GlcNAc
Method in brief: as §1

[9] = target: Fuc(a1-3)[Gal(b1-4)]GlcNAc(b1-3)Gal(b1-4)[Fuc(a1-3)]GlcNAc
Method in brief: as §1

[10] = target: Fuc(a1-3)[Gal(b1-4)]GlcNAc(b1-3)GalNAc
Method in brief: as §1

Gal(a1-3)Gal = target: Gal(a1-3)Gal
Method in brief: as §1

[11] = target: Gal(a1-3)Gal(b1-3)GlcNAc(b1-2)Man(a1-3)[Gal(a1-3)Gal(b1-3)GlcNAc(b1-2)Man(a1-6)]Man(b1-4)GlcNAc(b1-4)GlcNAc
Method in brief: as §1

[12] = target: Gal(a1-3)Gal(b1-4)[Fuc(a1-3)]GlcNAc(b1-2)Man(a1-3)[Gal(a1-3)Gal(b1-4)[Fuc(a1-3)]GlcNAc(b1-2)Man(a1-6)]Man(b1-4)GlcNAc(b1-4)GlcNAc
Method in brief: as §1

Gal(a1-4)Gal(b1-4)GlcNAc = target: Gal(a1-4)Gal(b1-4)GlcNAc
Method in brief: as §1

[13] = target: Gal(b1-3)GalNAc(b1-3)Gal(a1-4)Gal(b1-4)Glc
Method in brief: as §1

[14] = target: Gal(b1-3)GlcNAc(a1-3)Gal(b1-4)GlcNAc
Method in brief: as §1

[15] = target: Gal(b1-3)GlcNAc(b1-3)GalNAc
Method in brief: as §1

[16] = target: Gal(b1-3)[Fuc(a1-4)]GlcNAc(b1-2)Man(a1-3)[Gal(b1-3)[Fuc(a1-4)]GlcNAc(b1-2)Man(a1-6)]Man(b1-4)GlcNAc(b1-4)[Fuc(a1-6)]GlcNAc
Method in brief: as §1

[17] = target: Gal(b1-3)[Neu5Ac(a2-6)]GalNAc
Method in brief: as §1

[18] = target: Gal(b1-4)GlcNAc(b1-2)[Gal(b1-4)GlcNAc(b1-4)]Man(a1-3)[GlcNAc(b1-4)][Gal(b1-4)GlcNAc(b1-2)Man(a1-6)]Man(b1-4)GlcNAc(b1-4)GlcNAc
Method in brief: as §1

[19] = target: Gal(b1-4)GlcNAc(b1-3)Gal(b1-4)Glc
Method in brief: as §1

[20] = target: Gal(b1-4)GlcNAc(b1-3)Gal(b1-4)GlcNAc(b1-2)Man(a1-3)[Gal(b1-4)GlcNAc(b1-3)Gal(b1-4)GlcNAc(b1-2)Man(a1-6)]Man(b1-4)GlcNAc(b1-4)GlcNAc
Method in brief: as §1

[21] = target: Gal(b1-4)GlcNAc(b1-3)Gal(b1-4)GlcNAc(b1-3)Gal(b1-4)GlcNAc(b1-3)Gal(b1-4)GlcNAc(b1-2)Man(a1-3)[Gal(b1-4)GlcNAc(b1-3)Gal(b1-4)GlcNAc(b1-3)Gal(b1-4)GlcNAc(b1-3)Gal(b1-4)GlcNAc(b1-2)Man(a1-6)]Man(b1-4)GlcNAc(b1-4)[Fuc(a1-6)]GlcNAc
Method in brief: as §1

[22] = target: Gal(b1-4)GlcNAc(b1-3)Gal(b1-4)GlcNAc(b1-3)Gal(b1-4)GlcNAc(b1-3)Gal(b1-4)GlcNAc(b1-2)[Gal(b1-4)GlcNAc(b1-3)Gal(b1-4)GlcNAc(b1-3)Gal(b1-4)GlcNAc(b1-3)Gal(b1-4)GlcNAc(b1-6)]Man(a1-6)[Gal(b1-4)GlcNAc(b1-3)Gal(b1-4)GlcNAc(b1-3)Gal(b1-4)GlcNAc(b1-3)Gal(b1-4)GlcNAc(b1-2)Man(a1-3)]Man(b1-4)GlcNAc(b1-4)[Fuc(a1-6)]GlcNAc
Method in brief: as §1

Gal3S(b1-4)Glc6S = target: Gal3S(b1-4)Glc6S
Method in brief: as §1

[23] = target: Gal3S(b1-4)[Fuc(a1-3)]Glc6S
Method in brief: as §1

Gal6S(b1-3)GlcNAc = target: Gal6S(b1-3)GlcNAc
Method in brief: as §1

[24] = target: GalNAc(a1-3)GalNAc(b1-3)Gal(a1-4)Gal(b1-4)Glc
Method in brief: as §1

[25] = target: GalNAc(b1-3)Gal(a1-6)Gal(b1-4)Glc
Method in brief: as §1

[26] = target: GalNAc3S(b1-4)[Fuc(a1-3)]GlcNAc
Method in brief: as §1

Glc(a1-4)Glc = target: Glc(a1-4)Glc
Method in brief: as §1

GlcA(b1-3)Gal = target: GlcA(b1-3)Gal
Method in brief: as §1

[27] = target: GlcNAc(b1-2)Gal(b1-3)GalNAc
Method in brief: as §1

[28] = target: GlcNAc(b1-3)Gal(b1-4)GlcNAc(b1-2)Man(a1-3)[GlcNAc(b1-3)Gal(b1-4)GlcNAc(b1-2)Man(a1-6)]Man(b1-4)GlcNAc(b1-4)GlcNAc
Method in brief: as §1

[29] = target: GlcNAc(b1-3)Gal(b1-4)GlcNAc(b1-2)[GlcNAc(b1-3)Gal(b1-4)GlcNAc(b1-6)]Man(a1-6)[GlcNAc(b1-3)Gal(b1-4)GlcNAc(b1-2)Man(a1-3)]Man(b1-4)GlcNAc(b1-4)GlcNAc
Method in brief: as §1

[30] = target: GlcNAc(b1-3)Gal(b1-4)GlcNAc(b1-3)Gal(b1-4)GlcNAc(b1-2)Man(a1-3)[GlcNAc(b1-3)Gal(b1-4)GlcNAc(b1-3)Gal(b1-4)GlcNAc(b1-2)Man(a1-6)]Man(b1-4)GlcNAc(b1-4)GlcNAc
Method in brief: as §1

[31] = target: GlcNAc(b1-3)Gal(b1-4)GlcNAc(b1-3)Gal(b1-4)GlcNAc(b1-3)Gal(b1-4)GlcNAc(b1-2)Man(a1-3)[GlcNAc(b1-3)Gal(b1-4)GlcNAc(b1-3)Gal(b1-4)GlcNAc(b1-3)Gal(b1-4)GlcNAc(b1-2)Man(a1-6)]Man(b1-4)GlcNAc(b1-4)[Fuc(a1-6)]GlcNAc
Method in brief: as §1

[32] = target: GlcNAc(b1-3)Gal(b1-4)GlcNAc(b1-3)Gal(b1-4)GlcNAc(b1-3)Gal(b1-4)GlcNAc(b1-3)Gal(b1-4)GlcNAc(b1-2)Man(a1-3)[GlcNAc(b1-3)Gal(b1-4)GlcNAc(b1-3)Gal(b1-4)GlcNAc(b1-3)Gal(b1-4)GlcNAc(b1-3)Gal(b1-4)GlcNAc(b1-2)Man(a1-6)]Man(b1-4)GlcNAc(b1-4)GlcNAc
Method in brief: as §1

[33] = target: GlcNAc(b1-3)Gal(b1-4)GlcNAc(b1-6)[GlcNAc(b1-3)Gal(b1-3)]GalNAc
Method in brief: as §1

[34] = target: GlcNAc(b1-4)Gal(b1-4)GlcNAc
Method in brief: as §1

Kdn(a2-6)Gal(b1-4)GlcNAc = target: Kdn(a2-6)Gal(b1-4)GlcNAc
Method in brief: as §1

Man(a1-2)Man(a1-3)Man = target: Man(a1-2)Man(a1-3)Man
Method in brief: as §1

[35] = target: Man(a1-3)[Man(a1-6)]Man(a1-6)[Man(a1-3)]Man(b1-4)GlcNAc(b1-4)GlcNAc
Method in brief: as §1

[36] = target: Neu5Ac(a2-3)Gal(b1-3)GlcNAc6S
Method in brief: as §1

[37] = target: Neu5Ac(a2-3)Gal(b1-4)GlcNAc(b1-3)Gal(b1-4)GlcNAc(b1-3)Gal(b1-4)GlcNAc
Method in brief: as §1

[38] = target: Neu5Ac(a2-3)Gal(b1-4)[Fuc(a1-3)]GlcNAc(b1-3)GalNAc
Method in brief: as §1

[39] = target: Neu5Ac(a2-3)Gal(b1-4)[Fuc(a1-3)]GlcNAc6S
Method in brief: as §1

[40] = target: Neu5Ac(a2-3)[GalNAc(b1-4)]Gal(b1-4)GlcNAc
Method in brief: as §1

[41] = target: Neu5Ac(a2-3)[GalNAc(b1-4)]Gal(b1-4)GlcNAc(b1-3)GalNAc
Method in brief: as §1

Neu5Ac(a2-6)Gal = target: Neu5Ac(a2-6)Gal
Method in brief: as §1

[42] = target: Neu5Ac(a2-6)Gal(b1-3)GlcNAc(b1-3)[Gal(b1-4)GlcNAc(b1-6)]Gal(b1-4)Glc
Method in brief: as §1

[43] = target: Neu5Ac(a2-6)Gal(b1-4)GlcNAc(b1-2)Man(a1-3)[Neu5Ac(a2-6)Gal(b1-4)GlcNAc(b1-2)Man(a1-6)]Man(b1-4)GlcNAc(b1-4)[Fuc(a1-6)]GlcNAc
Method in brief: as §1

Neu5Ac(a2-6)GalNAc = target: Neu5Ac(a2-6)GalNAc
Method in brief: as §1

Neu5Ac(b2-6)GalNAc = target: Neu5Ac(b2-6)GalNAc
Method in brief: as §1

B1: Langerin K299A/K313A (Homo sapiens), Q9UJ71 (protein)
chain: STLNAQIPELKSDLEKASALNTKIRALQGSLENMSKLLKRQNDILQVVSQGWKYFKGNFYYFSLIPKTWYSAEQFCVSRNSHLTSVTSESEQEFLYKTAGGLIYWIGLTKAGMEGDWSWVDDTPFNKVQSARFWIPGEPNNAGNNEHCGNIAAPSLQAWNDAPCDATFLFICKRPYVPSEP
glycan array binding signal (z-score) [1]: 0.388
glycan array binding signal (z-score) [2]: -0.127
glycan array binding signal (z-score) [3]: 2.71
glycan array binding signal (z-score) [4]: 0.332
glycan array binding signal (z-score) [5]: -0.015
glycan array binding signal (z-score) [6]: 3.28
glycan array binding signal (z-score) [7]: 0.222
glycan array binding signal (z-score) [8]: 0.313
glycan array binding signal (z-score) [9]: 0.842
glycan array binding signal (z-score) [10]: -0.202
glycan array binding signal (z-score) (Gal(a1-3)Gal): -0.327
glycan array binding signal (z-score) [11]: 1.22
glycan array binding signal (z-score) [12]: 0.892
glycan array binding signal (z-score) (Gal(a1-4)Gal(b1-4)GlcNAc): -0.009
glycan array binding signal (z-score) [13]: -0.916
glycan array binding signal (z-score) [14]: -0.826
glycan array binding signal (z-score) [15]: 0
glycan array binding signal (z-score) [16]: 1.85
glycan array binding signal (z-score) [17]: 0.445
glycan array binding signal (z-score) [18]: -0.95
glycan array binding signal (z-score) [19]: -0.709
glycan array binding signal (z-score) [20]: 3.14
glycan array binding signal (z-score) [21]: 3.97
glycan array binding signal (z-score) [22]: 3.09
glycan array binding signal (z-score) (Gal3S(b1-4)Glc6S): -0.193
glycan array binding signal (z-score) [23]: 5.35
glycan array binding signal (z-score) (Gal6S(b1-3)GlcNAc): -0.241
glycan array binding signal (z-score) [24]: 0.162
glycan array binding signal (z-score) [25]: 0.155
glycan array binding signal (z-score) [26]: -1
glycan array binding signal (z-score) (Glc(a1-4)Glc): -0.103
glycan array binding signal (z-score) (GlcA(b1-3)Gal): -0.832
glycan array binding signal (z-score) [27]: 0.486
glycan array binding signal (z-score) [28]: 0.619
glycan array binding signal (z-score) [29]: 3.64
glycan array binding signal (z-score) [30]: 0.828
glycan array binding signal (z-score) [31]: 5.83
glycan array binding signal (z-score) [32]: 2.75
glycan array binding signal (z-score) [33]: -0.82
glycan array binding signal (z-score) [34]: -0.886
glycan array binding signal (z-score) (Kdn(a2-6)Gal(b1-4)GlcNAc): 0.407
glycan array binding signal (z-score) (Man(a1-2)Man(a1-3)Man): -1.07
glycan array binding signal (z-score) [35]: -0.582
glycan array binding signal (z-score) [36]: -0.784
glycan array binding signal (z-score) [37]: 0.361
glycan array binding signal (z-score) [38]: 3.01
glycan array binding signal (z-score) [39]: 0.192
glycan array binding signal (z-score) [40]: -0.463
glycan array binding signal (z-score) [41]: 0.982
glycan array binding signal (z-score) (Neu5Ac(a2-6)Gal): 0.01
glycan array binding signal (z-score) [42]: 0.329
glycan array binding signal (z-score) [43]: 3.07
glycan array binding signal (z-score) (Neu5Ac(a2-6)GalNAc): -0.621
glycan array binding signal (z-score) (Neu5Ac(b2-6)GalNAc): -0.61
